A selection: hits, their analogues and other compounds. The true share with any hit is near 20%.
Cycloheximide cs: counter-screen hit for Shiga toxin inhibitors, cycloheximide | AID 2314 | max response, % | actives 12% (n = 300,000) | cell reporter, cycloheximide protein synthesis inhibition counterscreen; in the data active = max response mostly above about 13%, no sharp cut-off; inactive = mostly below about 14%; note: read at 38.3 µM for the half of the compounds with a filed dose; 0% is about no effect
HCMV inh: inhibitors of human cytomegalovirus. HFF cells, HCMV-luciferase reporter, 72 h; active compounds read low. activity change, negative = inhibition, % at 57.5 µM. actives 4.5% (n = 410,000). AID 1259415; in the data active = activity change below about -60%; inconclusive = no clear call, values can overlap the other calls; inactive = above about -39%; note: % is set by controls: 0 for no effect and ±100 for the full control effect
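Cell-based, HFFs, 1000 cells/well, 16 h 37C; cpds in DMSO + HCMV-luc, MOI 1 PFU/cell; 72 h 37C; OneGlo luminescence after 5 min RT; norm. to buffer vs Salinomycin 10uM.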
Pf growth 96h: inhibits malaria parasite growth, 96 h; P. falciparum luciferase reporter growth, 96 h; Potency, µM (series often up to 28.7 µM), without a hit: top-dose activity change, negative = inhibition, usual class: inhibitors; actives 6.9% (n = 320,000); AID 504834; note: potency is the fitted concentration of half-maximal effect; % is set by controls: 0 for no effect and ±100 for the full control effect
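Two parasite generations (96 h, 37 C, 5% CO2) of compound exposure in infected erythrocytes (0.05% parasitemia, 2% hematocrit). Luciferase-reporter P. falciparum; decreased luminescence indicates inhibited growth, aimed at apicoplast-acting delayed death.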
Pf growth 48h: inhibits P. falciparum growth in the first generation, 48 h; P. falciparum luciferase growth in erythrocytes, 48 h; Potency, µM (doses to about 28.7 µM), inactives show top-dose activity change, negative = inhibition, hits mostly inhibitors; actives 5.9% (n = 310,000); AID 504832; note: potency is the fitted concentration of half-maximal effect; % is set by controls: 0 for no effect and ±100 for the full control effect
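First compound was added to culture medium, then infected red cells at 0.1% parasitemia and 2% hematocrit (final). After incubation at 37 C under 5% CO2, luciferase detection reagent was dispensed and light output recorded.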
Shiga toxin inh: inhibitors of Shiga toxin in Vero cells; actives 9.2% (n = 290,000); Vero cells, Shiga toxin protein synthesis inhibition reporter; AID 2315; inhibition, % at 38.7 µM; in the data active = inhibition mostly above about 28%, no sharp cut-off; inactive = mostly below about 43%; note: 0% is about no effect
* marks the source's active call; other numbers are inactive results; u = inconclusive; x = no result given. Unless noted, calls come from the whole dose curve; as a rule, active = well fitted inhibition curve with a large enough effect; inconclusive = small, poorly fitted or top-dose-only effect, or another doubt; inactive = no such curve, though single readings can be large or run the other way.

SMILES	Cycloheximide cs	HCMV inh	Pf growth 96h	Pf growth 48h	Shiga toxin inh
Cc1ccc(S(=O)(=O)NCCNC(=O)c2ccc(C)nc2)cc1	-4	-21	4%	0%	-22
O=C(CN1CCCC1)Nc1sc2c(c1C(=O)Nc1ccc(Br)cc1)CCC2	-3	37	u	12µM*	1
N#CC[C@H](Cc1ccccc1)N1CC[C@@H](O)CCC1=O	1	u	58%	27%	-5
CCOC(=O)C1=C(C)NC(C)=C(C(=O)OCC)C1C(=O)OCC(=O)NC1(C#N)CCCCC1	x	-24	u	u	x
CC(/C=N/NC(=O)c1sc(N)nc1C)=C\c1ccccc1	44*	-7	u	163%	56*
Cc1ccc(S(=O)(=O)Nc2cc3c(cc2N2CCOCC2)n(C)c(=O)n3C)cc1	x	28	x	x	x
Cc1ccc(C(=O)OCC(=O)NC2CCCCC2)s1	34*	0	33%	62%	95*
Cc1sc2nc3c4ccccc4c(NCc4ccco4)nn3c(=O)c2c1C	73*	195	5.9µM*	59%	135*
Cc1ccccc1OCC(=O)N=Nc1c(O)n(C)c2ccccc12	10	26	46%	18%	24
Oc1ccc(N=Nc2ccccc2-c2nn[nH]n2)c(O)c1	9	40	0%	x	-6
COc1ccc(CC(N)c2csc(NC(=O)Nc3ccccc3C(C)C)n2)cc1 (centres undefined)	x	0	x	x	x
CCCn1nc(C(=O)Nc2cccc(S(=O)(=O)N3CCOCC3)c2)c2ccccc2c1=O	x	22	x	x	x
Cc1ccc2c(c1)N(CC(=O)NCCCN1CCOCC1)C(=O)c1cccnc1O2	-4	14	57%	28%	11
O=C(Nc1sc2c(c1C(=O)NCCCO)CCCC2)c1ccccc1	6	-29	u	u	14
COc1ccc(NC(=O)C2(C)Cc3c(-c4cccc(C(N)=O)c4)ccnc3O2)cc1OC (centres undefined)	x	72	x	x	x
O=C(CC1N=C2c3ccccc3N=C(SCc3ccc(F)cc3)N2C1=O)NCc1ccco1 (centres undefined)	33*	-22	13µM*	0.74µM*	30*
Cc1ccc(OCC(=O)Nc2cccc(C)n2)c(C)c1	36*	79	x	228%	77*
CCc1nnc(NS(=O)(=O)c2ccc(N/C=C/C(=O)c3ccc(OC)cc3)cc2)s1	51*	12	u	36%	86*
Cc1cc2oc3c(c(=O)c2cc1C)C1(C(=O)N(C)c2ccccc21)N(CCO)C3=O (centres undefined)	x	11	x	x	x
O=Cc1cn(-c2ccccc2)nc1-c1cc2ccccc2oc1=O	-2	-8	x	24%	61
Cc1c(C)n(CC(O)CSc2ccccc2)c2ccccc12 (centres undefined)	x	-10	x	x	x
COc1ccc(OC(C)C(=O)N(C)Cc2nc(-c3ccccc3)no2)cc1 (centres undefined)	-2	-33	14%	2%	-5
O=S(=O)(NCC(c1ccco1)N1CCN(c2ccc(F)cc2)CC1)c1ccc2c(c1)OCCO2 (centres undefined)	-2	-75*	u	-11%	-11
O=C(CCN1C(=O)/C(=C/c2ccccc2F)SC1=S)NCCCn1ccnc1	-2	-35	u	u	-3
CC(C)(C)S(=O)(=O)c1cnc(N2CCCC2)nc1N	-2	0	-2%	7%	6
SMILES	Cycloheximide cs	HCMV inh	Pf growth 96h	Pf growth 48h	Shiga toxin inh
C/C(=N/NC(=O)c1cc2ccccc2cc1O)C1C(=O)c2ccccc2C1=O	-2	42	x	x	-8
CCc1cccc(CC)c1NC(=S)NCCc1c(C)[nH]c2ccc(C)cc12	7	-93*	10µM*	u	23
O=C(CCCOc1ccccc1)Nc1ccc(S(=O)(=O)N2CCOCC2)cc1	-4	4	u	12µM*	38
O=C(CCCN1C(=O)/C(=C/c2ccccc2Cl)SC1=S)NNC(=O)c1cccnc1	-3	-36	u	9.3µM*	-12
O=C(Nc1ccc2nc(-c3cccs3)c(-c3cccs3)nc2c1)NC1CC1	4	-38	9.3µM*	x	22
O=C(CNC(=O)c1ccccc1)OCc1cc(=O)n2nc(C3CC3)sc2n1	x	0	x	x	x
NC(=O)c1ccccc1NC(=O)/C=C/c1c(Cl)cccc1Cl	27*	111	13µM*	180%	143*
CCN(CC)C(=O)CSc1nc2ccc(NC(=O)CSc3nccn3C)cc2s1	14*	-15	u	8.3µM*	32
CC(=O)c1c(C)[nH]c(C(=O)Nc2ccc(C)cc2Br)c1C	25*	82	126%	111%	66*
O=C(NCc1ccccn1)Nc1ccccc1F	21*	65	45%	44%	49*
Cc1noc(-c2ccc(C(F)(F)F)cc2)c1NC(=O)Nc1ccc(Cl)cc1	-1	-88*	2.6µM*	2.6µM*	16
CN(C)c1nc(SCCOC(=O)c2ccccc2)nc(N(C)C)n1	0	-19	x	-13%	16
CCOc1ccc(OCC)c(S(=O)(=O)N2CCN(c3cccc(C)c3C)CC2)c1	x	-6	x	x	x
CC1(C)Cc2c(sc(NC(=O)c3ccccc3)c2C(=O)O)CO1	61*	66	-4%	64%	114*
O=C(Nc1nc(-c2ccc(-c3ccccc3)cc2)cs1)C1CCCO1 (centres undefined)	22	16	119%	x	16
COc1ccc(CCNC(=O)CC(=O)N/N=C/c2ccc(C(=O)O)cc2)cc1OC	-1	-12	22%	1%	x
Cc1cc(C)nc(NC(=NCCc2c[nH]c3ccccc23)NC(=O)Nc2ccc(Cl)cc2)n1	-3	u	0.59µM*	2.9µM*	-17
CCn1c(=O)c(-c2nc3ccccc3[nH]2)c(O)c2ccccc21	22*	36	u	-17%	35
COCC(C)n1c(C)cc(C(=O)CSc2nnnn2-c2ccc(O)cc2)c1C (centres undefined)	29*	-27	-29%	u	50*
COc1cc(NC(=O)C2CCCN(c3ncnc4c3nc3n4CCCCC3)C2)cc(OC)c1OC (centres undefined)	-3	-26	13µM*	u	2
COc1ccc(N=C(C)C2=C(O)COC2=O)cc1	3	u	0.33µM*	x	20
CC(C)c1cc(Cn2c3ccccc3c(=O)n2C(C)CBr)on1 (centres undefined)	x	46	x	x	x
O=C(N/N=C/c1ccc2c(c1)OCO2)c1ccc2c(c1)OCCO2	55*	21	78%	118%	64*
CC(=O)Nc1c(-c2ccccc2)nc2ncccn12	-4	8	-12%	x	-11
C#CCOCCOCCOCCNc1nc(N2CCN(C(=O)[C@H]([C@@H](C)CC)n3cc(CCCN=C(N)N)nn3)CC2)nc(N2CCN(C(=O)[C@H](C)n3cc(CCCN=C(N)N)nn3)CC2)n1	-3	x	0.17µM*	u	-15
COc1cccc(/C=N/Nc2ccnc(=O)[nH]2)c1O	26*	-94*	0.23µM*	0.29µM*	56*
O=[N+]([O-])c1ccc(N2CCN(c3ccccc3)CC2)cc1	2	4	-19%	34%	-8
COc1ccc(CN2CCC(Oc3ccc(C(=O)NCc4ccccn4)cc3)CC2)c(F)c1	1	-10	u	-16%	-14

Assay outcomes as filed in PubChem.
